# Screening data from PubChem BioAssay.
# Sm TGR block: S. mansoni TGR enzyme inhibition | purified TGR, DTNB reduction, TNB absorbance 405 nm | Q962Y6 | Potency, µM (series often up to 114 µM), for the others: top-dose activity change, negative = inhibition, usual class: inhibitors | AID 485364 | hit rate 3% among 360,000; active = well fitted inhibition curve with a large enough effect; inconclusive = small, poorly fitted or top-dose-only effect; inactive = no such curve, though single readings can be large or run the other way; note: potency is the fitted concentration of half-maximal effect; % is set by controls: 0 for no effect and ±100 for the full control effect; nearly all actives have a fitted effect of over 60% in size
#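 First, TGR (20 nM dispensed) and NADPH were mixed with compound. Second, a 15 min room-temperature incubation followed. Third, further NADPH and then DTNB were added to start the reaction. Finally, TNB absorbance was monitored kinetically.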
# Shiga inhibitor: inhibitors of Shiga toxin in Vero cells; Vero cells, Shiga toxin protein synthesis inhibition reporter; inhibition, % at 38.7 µM; hit rate 9.2% among 290,000; in the data active = inhibition mostly above about 28%, no sharp cut-off; inactive = mostly below about 43%; note: 0% is about no effect
# FMDV inh: antivirals against foot and mouth disease virus | FMDV antiviral cell-based qHTS | hit rate 1.2% among 410,000 | AID 1159524 | Potency, µM (series often up to 57.9 µM), without a hit: at the top dose activity change, negative = inhibition, usual class: inhibitors; calls by dose curve; tested in HEK293T cells; note: read-out not given here; potency is the fitted concentration of half-maximal effect; % is set by controls: 0 for no effect and ±100 for the full control effect; nearly all actives have a fitted effect of over 45% in size
# Cycloheximide cs: counter-screen for Shiga toxin inhibitors: cycloheximide protein synthesis inhibition; max response, %; hit rate 12% among 300,000; cell reporter, cycloheximide protein synthesis inhibition counterscreen; AID 2314; in the data active = max response mostly above about 13%, no sharp cut-off; inactive = mostly below about 14%; note: read at 38.3 µM for the half of the compounds with a filed dose; 0% is about no effect
# Active calls of the source: *; i = inactive; u = inconclusive; x = not tested or not shown; [ ] = remark or other dose. Rows were chosen to be rich in hits. Some 12% of all compounds tested hit in one or more screens of this group.
SMILES,Sm TGR block,Shiga inhibitor,FMDV inh,Cycloheximide cs
Cc1cc(/C=C2\SC(N)=NC2=O)c(C)n1-c1ccccc1,71%,45,13%,36*
COC(=O)C1=C(C)NC(=O)NC1c1cn(-c2ccccc2)nc1-c1ccc(OC)c(Br)c1 (stereo not given),1%,x,4%,x
Cc1ccccc1C(=O)N=c1c(C#N)cc2c(=O)n3cccc(C)c3nc2n1Cc1ccco1,u,-11,x,-2
COc1cccc(CNC(=O)C(=O)NCC(c2ccco2)S(=O)(=O)c2ccccc2)c1 (stereo not given),-6%,x,u,x
O=c1c(C(c2ccccc2)c2c(O)nc3n(c2=O)CCCS3)c(O)nc2n1CCCS2,4.5µM*,-13,1%,6
Cc1nc(-c2ccc(NC(=O)c3ccc(Br)o3)cc2)cs1,-15%,114*,-36%,56*
Cc1ccc(-c2nnc(N3CCC(C)CC3)c3ccccc23)cc1C,5%,-10,20µM*,1
CC(C)CC(OC(=O)c1ccco1)C(=O)NC1CCCC1 (stereo not given),-6%,-2,-3%,-2
O=C(Nc1ccccc1)Nc1cccn(Cc2c(F)cccc2Cl)c1=O,-30%,95*,9%,60*
CN(c1ccccc1)S(=O)(=O)c1ccc(NC(=O)c2nc(S(C)(=O)=O)ncc2Cl)cc1,1.3µM*,-23,11µM*,-18
CCOC(=O)c1c(-c2ccccc2)nc2ccc(C)cn12,1%,123*,-28%,45*
Cn1c(C(=O)N2CCc3ccccc3C2)cc2oc3ccccc3c21,3%,61*,35%,38*
CCN(CC)c1ccc(NC2CC(=O)N(CCc3ccc(OC)cc3)C2=O)cc1 (stereo not given),10µM*,2,-18%,-2
ClCC1=Nc2cccc3cccc(c23)N1,28µM*,9,x,-2
COc1cc(C2Nc3ccccc3C(=O)N2c2ccccc2)ccc1O (stereo not given),-8%,123*,41%,47*
O=C(Nc1ccc(-c2csc(Nc3ccccc3)n2)cc1)c1ccccc1,-15%,16,-21%,2
CCOC(=O)/C(C#N)=C\N(C)C,-17%,-9,-1%,-4
COc1cc(NC(=O)CCS(=O)(=O)c2nc(-c3cccs3)cc(C(F)(F)F)n2)cc(OC)c1OC,u,x,25µM*,x
COc1ccc(-c2cn(-c3cccc(C)c3)c(=O)[nH]2)cc1OC,13µM*,28,-22%,15
Cc1cc2nc(C3CCCN(C(=S)Nc4ccccc4)C3)[nH]c2cc1C (stereo not given),26%,59,x,35*
C=CCOC(=O)/C(=C/c1cccc2ccccc12)NC(=O)c1ccccc1,3%,92*,31%,66*
Cc1ccc(NC(=O)/C=C\C(=O)N(c2ccc(C(C)C)cc2)C(C(=O)NCc2ccco2)c2ccc(Cl)cc2)cc1 (stereo not given),u,x,-20%,x
COc1ccc(NC(=O)c2cc(C)nn2-c2ccccc2)cc1,2%,58*,68%,37*
O=S(=O)(Nc1ccc2c(c1)OCO2)c1cccs1,-33%,11,55%,2
O=C(Cc1ccccc1)NCCSC1CCCCC1,0%,58*,19%,31*
SMILES,Sm TGR block,Shiga inhibitor,FMDV inh,Cycloheximide cs
O=C(COc1cccnc1[N+](=O)[O-])NCCc1ccc(F)cc1,x,-11,6%,2
Cc1ccc2onc(CNC(=O)NCc3ccccc3)c2c1,3%,x,29%,x
O=S1(=O)c2cccc3cccc(c23)N1CCCN1CCN(c2ccc(F)cc2)CC1,x,-9,-25%,5
O=C1CC(N2CCOCC2)C(=O)N1c1ccc2c(c1)OCO2 (stereo not given),50µM*,-7,-13%,-2
CCn1cc(C(=O)NCCCO)c(=O)c2cc(F)c(N3CCN(C)CC3)cc21,-7%,-5,-9%,-5
Oc1c(C(c2ccccn2)N2CCCCC2)cc(Cl)c2cccnc12 (stereo not given),3.5µM*,20,-28%,-1
Cc1cc2nc(-c3ccc[nH]c3=O)[nH]c2cc1C,5%,-15,-79%,-5
C(=Nc1cccc2c(N=Cc3ccco3)cccc12)c1ccco1,-30%,47*,14%,17
Cc1nc(N2CCN(C(=O)c3ccco3)CC2)c(C#N)c2c1CCCC2,-12%,15,-30%,4
C=CCNC(=O)CN1CCC(NC(=O)c2ccco2)CC1,x,-11,-7%,-6
CCn1cc(C(=O)NCCc2ccccc2)c(=O)c2cc(F)c(N3CCN(C)CC3)cc21,-18%,11,24%,13*
CCn1cc(CNC(=O)/C=C/c2cnn(C)c2)c(C)n1,1%,14,-11%,-1
COc1ccc([C@@H]2CC(=O)c3c(O)cc(O[C@@H]4O[C@H](CO)[C@@H](O)[C@H](O)[C@H]4OC4O[C@@H](C)[C@H](O)[C@@H](O)[C@H]4O)cc3O2)cc1O (stereo not given in full),x,2,x,-2
N#CCSc1ccsc1C(=O)Nc1ccc(F)cc1,-14%,32,15%,22*
O=C(CSC1=Nc2ccccc2N=C(c2ccc(F)cc2)C1)Nc1ccc(Cl)cc1,2%,x,3%,x
